# Laboratory results as given in the supplement of paper PMC8253809.
# Values joined by “and” are separate entries in the source; they are usually repeats but may differ in a detail not shown here. Equal entries are not always repeated.
# Columns and labels:
# Assay in all cases: growth inhibition (% activity, log2 RLU normalised to DMSO / staurosporine); higher = more growth inhibition
# Details in all cases: 33 µM
# DIPGX29 = tested on: DIPGX29 (H3.3 K27M diffuse intrinsic pontine glioma line)
# How it was run: (§1)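 pHGG cell lines and H9-derived neural stem cells were grown on Geltrex-coated 384-well plates. Approved drugs were added by pin tool at a single final concentration of about 33 μM, in triplicate, for 7 days at 37 °C, 5% CO2. CellTiter-Glo luminescence was log2-transformed and normalised per plate to % activity between solvent and positive control wells. The growth-inhibition value is the median over replicates.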
# DIPGX37 = tested on: DIPGX37 (H3.3 K27M diffuse intrinsic pontine glioma line)
# How it was run: as §1
# DIPGX7 = tested on: DIPGX7 (H3.3 K27M diffuse intrinsic pontine glioma line)
# How it was run: as §1
# DIPGX9 = tested on: DIPGX9 (diffuse intrinsic pontine glioma line)
# How it was run: as §1
# HGGX39 = tested on: HGGX39 (paediatric high-grade glioma line)
# How it was run: as §1
# HGGX6 = tested on: HGGX6 (H3.3 G34R paediatric high-grade glioma line)
# How it was run: as §1
# HNSC = tested on: HNSC
# How it was run: as §1
# SUDIPGIV = tested on: SUDIPGIV (diffuse intrinsic pontine glioma line)
# How it was run: as §1
# SUDIPGVI = tested on: SUDIPGVI (diffuse intrinsic pontine glioma line)
# How it was run: as §1
# SUDIPGXIII = tested on: SUDIPGXIII (diffuse intrinsic pontine glioma line)
# How it was run: as §1
SMILES,growth inhibition (DIPGX29),growth inhibition (DIPGX37),growth inhibition (DIPGX7),growth inhibition (DIPGX9),growth inhibition (HGGX39),growth inhibition (HGGX6),growth inhibition (HNSC),growth inhibition (SUDIPGIV),growth inhibition (SUDIPGVI),growth inhibition (SUDIPGXIII)
CC(C)(C)NC(=O)[C@H]1CC[C@H]2[C@@H]3CC[C@H]4NC(=O)C=C[C@]4(C)[C@H]3CC[C@]12C,1.8%,1.06%,2.69%,0.827%,2.11%,-0.348%,4.13%,0.54%,1.81%,0.754%
Cc1nnc(C(C)C)n1C1C[C@H]2CC[C@@H](C1)N2CC[C@H](NC(=O)C1CCC(F)(F)CC1)c1ccccc1 (stereo in doubt),0.752%,1.42%,6.87%,1.45%,1.14%,-3.69%,45.9%,-0.251%,-0.429%,-1.27%
CCOC(=O)c1ccc(N)cc1,-1.1%,0.286%,-0.777%,-2.99%,-1.05%,-1.96%,-1.55%,-0.0558%,-0.0967%,0.467%
CCC(NC(C)C)C(O)c1ccc(O)c(O)c1 (stereo not given),2.91%,3.09%,1.03%,1.97%,2.82%,5.22%,3.15%,1.08%,5.58%,1.21%
CCCCc1ncc(/C=C(\Cc2cccs2)C(=O)O)n1Cc1ccc(C(=O)O)cc1,-0.827%,0.563%,-1.23%,-0.197%,0.41%,0.268%,-1.62%,-1.58%,0.0226%,-13.9%
COC(c1ccccc1)(c1ccccc1)[C@H](Oc1nc(C)cc(C)n1)C(=O)O,1.89%,2.75%,1.17%,0.496%,2.43%,1.67%,1.25%,-2.2%,2.3%,-15.1%
Clc1ccc(COC(Cn2ccnc2)c2ccc(Cl)cc2Cl)c(Cl)c1 (stereo not given),3.52% and 3.73%,2.39% and 1.02%,2.11% and 1.8%,4.24% and 1.75%,8.09% and 4.5%,8.84% and 5.54%,8.12% and 18.4%,11.2% and 18.5%,2.08% and 0.276%,8.9% and 4.15%
CC(COc1ccccc1)N(CCCl)Cc1ccccc1 (stereo not given),-2.73%,-0.547%,0.876%,-1.7%,-4.31%,-3.53%,41.4%,-2.44%,-7.02%,1.89%
COc1c(N2CCNC(C)C2)c(F)cc2c(=O)c(C(=O)O)cn(C3CC3)c12 (stereo not given),0.952%,-1.73%,2.3%,1.28%,4.77%,0.493%,8.87%,1%,2.31%,1.42%
CN(C)CCOC(c1ccccc1)c1ccccc1,-3.3%,-0.629%,-0.0174%,-1.77%,-3.3%,-2.72%,2.53%,-1.12%,-3.73%,-1.22%
Cc1cc(C2CCCCC2)n(O)c(=O)c1,68.5% and 63.3%,7.69% and 8.51%,54.5% and 43.2%,68.8% and 56.5%,8.59% and 9.1%,67.5% and 63.6%,81.5% and 63.9%,13.4% and 8.52%,-4.21% and -2.85%,21.3% and 10.6%
C[C@@H]1O[C@@H]1P(=O)(O)O,-0.0235%,-0.548%,-0.0992%,1.37%,2.18%,1.12%,0.39%,-0.299%,0.0548%,1.68%
CNC[C@H](O)c1cccc(O)c1,0.744%,-0.539%,2.1%,0.894%,4.28%,0.958%,3.62%,0.826%,0.615%,0.446%
[I-].[K+],-0.931%,-0.668%,-0.00688%,-0.676%,0.215%,-4.01%,20.4%,-0.567%,-0.261%,-4.16%
O=NO,0.973%,1.57%,-0.944%,0.322%,0.656%,1.76%,-0.386%,-0.178%,1.15%,-0.00307%
NC(=O)CC[C@H](N)C(=O)O,-1.66%,0.802%,-0.27%,0.17%,-0.498%,-1.45%,-2.34%,-1.24%,1.4%,-0.384%
CCCCNc1cc(C(=O)O)cc(S(N)(=O)=O)c1Oc1ccccc1,-3.49%,-2.83%,-0.851%,-2.74%,-2.98%,-3.62%,-3.52%,-5.34%,-8.55%,-2.43%
O=c1cc[nH]c(=S)[nH]1,1.29%,1.68%,2.17%,2.37%,0.218%,-1.78%,36.9%,1.67%,-6.46%,0.601%
C[C@@H](O)[C@H]1C(=O)N2C(C(=O)[O-])=C(SC3Cn4cnc[n+]4C3)[C@H](C)[C@H]12 (stereo not given in full),-0.594%,-1.93%,-0.736%,0.334%,0.724%,2.31%,-1.63%,-0.792%,0.279%,1.62%
O=C1[C@H](CC[C@H](O)c2ccc(F)cc2)[C@@H](c2ccc(O)cc2)N1c1ccc(F)cc1,0.15%,-1.79%,1.88%,-0.813%,-0.454%,-1.33%,-0.443%,-2.25%,-5.97%,0.864%
Cc1cn(-c2cc(NC(=O)c3ccc(C)c(Nc4nccc(-c5cccnc5)n4)c3)cc(C(F)(F)F)c2)cn1,2.27%,3.07%,4.89%,1.74%,3.66%,2.75%,4.26%,1.93%,2.31%,-2.01%
COc1cc(/C=C/C(=O)N2CCN(CC(=O)N3CCCC3)CC2)cc(OC)c1OC,-0.327%,0.826%,-0.108%,-0.784%,0.66%,-2.67%,17.5%,0.556%,-3.03%,-1.16%
